This note sets out measurements from PubChem BioAssay (EPA / NIEHS).

SMILES strings stand for the structures. Inconclusive results are not listed. Activity calls are given as the source filed them. How the source made its calls, unless noted: active means hit-call score of the fitted dose curve at least 0.9, where 1 is the maximum; inactive means score below 0.9.

Experiment [1] in a line: ACEA_ER_80hr: ACEA Biosciences xCELLigence Real-Time Cell Analysis on Estrogen Receptor Agonism for Proliferation (AID 2282667; active means hit-call score of the fitted dose curve at least 0.9, where 1 is the maximum). The conditions noted are these: T47D proliferation, impedance (xCELLigence), 80 h. The method, boiled down:
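Real-time electrical impedance tracked growth of the human breast line T47D, with the 80 h post-dosing value used. Dosing spanned eight 1:4 steps down from a 100 uM final top concentration, run in duplicate.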

Experiment [2] is described as follows: APR_HepG2_CellCycleArrest_24hr: Apredica 24-hour HepG2 Assay for Cell Cycle Arrest (AID 2282905).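 Further: cell cycle arrest scored as ratio of 2N to 4N nuclear DNA content.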 The following applies: imaging, actives raise or lower the signal. The method, boiled down:
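After 24 h exposure at 0.39–200 uM in 0.5% DMSO, fixed cells received Hoechst 33342 staining. Imaging quantified per-nucleus DNA content; gain or loss fitted against DMSO controls.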

Experiment [3] can be described thus: APR_HepG2_NuclearSize_24hr: Apredica 24-hour HepG2 Assay for Nuclear Size (AID 2282907). The conditions noted are these: high-content imaging, actives raise or lower the signal. A digest of the protocol:
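Nuclear size from Hoechst 33342-stained, formaldehyde-fixed HepG2 nuclei imaged by high-content microscopy, after 24 h dosing at ten concentrations from 0.39 to 200 uM in 0.5% DMSO; gain or loss relative to DMSO baseline.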

Experiment [4] can be described thus: APR_HepG2_CellLoss_24hr: Apredica 24-hour HepG2 Assay for Cell Loss (AID 2282908).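 On AC50: fit in both directions so a hit may be cell loss or gain.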 The conditions noted are these: high-content imaging. A digest of the protocol: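 Nuclei stained with Hoechst 33342 after formaldehyde fixation (3.7%) were imaged at 20x to count cells. Exposure lasted 24 hr, at ten concentrations from 0.39 to 200 uM in duplicate, with 0.5% v/v DMSO. Fit bidirectional, relative to DMSO.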

A short description of experiment [5]: APR_HepG2_MitoticArrest_24hr: Apredica 24-hour HepG2 Assay for Mitotic Arrest (AID 2282910). The conditions noted are these: high-content imaging, actives raise or lower the signal. The method, boiled down: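 HepG2, 24 hr dosing, 0.39–200 uM, 0.5% DMSO final. Formaldehyde-fixed, Triton-permeabilised, anti-phospho-histone H3 plus Hoechst. ArrayScan imaging at 20x; bidirectional fit vs DMSO baseline.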

A short description of experiment [6]: APR_HepG2_MitoMembPot_24hr: Apredica 24-hour HepG2 Assay for Mitochondrial Membrane Potential (AID 2282911). The conditions noted are these: imaging, actives raise or lower the signal. A digest of the protocol: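 Cells are dosed for 24 hr across 0.39 to 200 uM with solvent held at 0.5% DMSO. They are then stained with 250 nM MitoTracker Red CMXRos for 30 min, fixed in 3.7% formaldehyde and imaged.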

Experiment [7] can be described thus: APR_HepG2_MitoMass_24hr: Apredica 24-hour HepG2 Assay for Mitochondrial Mass (AID 2282912). The following applies: high-content imaging, actives raise or lower the signal. The method, boiled down:
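Endpoint is MitoTracker Red CMXRos (250 nM, 30 min, pre-fixation) intensity from 20x high-content imaging, nuclei located by Hoechst. Human HepG2 cells received ten concentrations from 0.39 to 200 uM in 0.5% DMSO for 24 hr, duplicate wells. Bidirectional fit relative to DMSO.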

Experiment [8] in a line: APR_HepG2_CellCycleArrest_72hr: Apredica 72-hour HepG2 Assay for Cell Cycle Arrest (AID 2282914). The following applies: high-content imaging, actives raise or lower the signal. The method, boiled down: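 Read-out is Hoechst-stained nuclear DNA content measured by automated fluorescence imaging (20x, six images per well), fitted in both directions relative to DMSO. Human HepG2 liver cells received 0.39–200 uM compound for 72 hr at 0.5% v/v DMSO.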

Experiment [9] can be described thus: APR_HepG2_CellLoss_72hr: Apredica 72-hour HepG2 Assay for Cell Loss (AID 2282915). The conditions noted are these: high-content imaging. The method, boiled down: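 HepG2 cells exposed 72 h to compound at 0.39–200 uM (10 concentrations, duplicate) in 0.5% DMSO. Fixed with 3.7% formaldehyde and Hoechst 33342-stained. Imaged at 20x; nuclear count gives cell number, fitted bidirectionally versus DMSO.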

A short description of experiment [10]: APR_HepG2_P-H2AX_72hr: Apredica 72-hour HepG2 Assay for H2AX Phosphorylation (AID 2282916).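 Further: phospho-histone H2A.x immunostain intensity per cell marking DNA damage.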 The following applies: imaging, actives raise or lower the signal. A digest of the protocol: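 Phospho-histone H2A.x immunofluorescence, multiplexed with Hoechst and c-Jun, quantified by high-content imaging. Compounds applied to HepG2 for 72 h across ten concentrations (0.39–200 uM, 0.5% DMSO), in duplicate; DMSO baseline.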

The nature of experiment [11]: APR_HepG2_MitoMembPot_72hr: Apredica 72-hour HepG2 Assay for Mitochondrial Membrane Potential (AID 2282917). The following applies: imaging, actives raise or lower the signal. A digest of the protocol:
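HepG2 cells dosed 72 hr with compound at 0.39–200 uM in duplicate, 0.5% v/v DMSO final. Mitochondria stained with 250 nM MitoTracker Red CMXRos for 30 min before formaldehyde fixation, imaged by high-content fluorescence; bidirectional fit versus DMSO.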

Experiment [12] can be described thus: APR_HepG2_MicrotubuleCSK_72hr: Apredica 72-hour HepG2 Assay for Microtubule CSK Stabilty (AID 2282919). The following applies: HepG2 microtubule cytoskeleton, high-content imaging, actives raise or lower the signal. The method, boiled down: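 HepG2, 72 hr cmpd exposure, 0.39–200 uM (10 pts, duplicate), 0.5% DMSO. 3.7% formaldehyde fix, 0.5% Triton perm, anti-alpha-tubulin/Cy5 plus Hoechst. HCS fluorescence intensity; bidirectional fit vs DMSO baseline; taxol as positive control.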

Experiment [13] can be described thus: APR_HepG2_P-H2AX_24hr: Apredica 24-hour HepG2 Assay for H2AX Phosphorylation (AID 2282920). The conditions noted are these: high-content imaging, actives raise or lower the signal. A digest of the protocol: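 HepG2, 24 hr, cpd 0.39–200 uM (10 conc, duplicate), DMSO 0.5% v/v final. Fix 3.7% formaldehyde, Triton X-100 permeabilize, anti-phospho-H2A.x 1:200 + Hoechst 2 ug/mL. Imaged, bidirectional fit vs DMSO.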

Experiment [14] is described as follows: APR_HepG2_StressKinase_72hr: Apredica 72-hour HepG2 Assay for Stress Kinase (AID 2282921). The following applies: HepG2 stress kinase (phospho-c-Jun) imaging, actives raise or lower the signal. The method, boiled down:
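Stress kinase signal is phospho-c-Jun immunofluorescence (1:500 primary, Cy3 secondary) in fixed, permeabilized human HepG2 cells imaged at 20x. Exposure lasted 72 hr over ten concentrations from 0.39 to 200 uM, 0.5% DMSO, in duplicate. Bidirectional fit versus DMSO.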

Experiment [15] can be described thus: APR_HepG2_StressKinase_24hr: Apredica 24-hour HepG2 Assay for Stress Kinase (AID 2282922). The following applies: HepG2 stress kinase (phospho-c-Jun) imaging, actives raise or lower the signal. The method, boiled down:
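Read-out: phospho-c-Jun immunofluorescence (Cy3 secondary) quantified by high-content imaging at 20x, nuclei defined by Hoechst 33342. Human HepG2 liver cells dosed 24 hr, 0.39–200 uM, DMSO 0.5% v/v; gain or loss of signal fitted relative to DMSO.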

A short description of experiment [16]: APR_HepG2_MitoMass_72hr: Apredica 72-hour HepG2 Assay for Mitochondrial Mass (AID 2282924).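 Further: MitoTracker Red CMXRos stain intensity per cell imaged as mitochondrial mass.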 The following applies: high-content imaging, actives raise or lower the signal. A digest of the protocol: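 Read-out: MitoTracker Red fluorescence intensity from automated imaging (20x, six fields per well) in human HepG2 liver cells. Dosing ran 72 hr, 0.39–200 uM, 0.5% DMSO; bidirectional curve fitting versus DMSO baseline.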

Experiment [17] can be described thus: APR_HepG2_NuclearSize_72hr: Apredica 72-hour HepG2 Assay for Nuclear Size (AID 2282925). The conditions noted are these: high-content imaging, actives raise or lower the signal. A digest of the protocol:
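Read-out: nuclear diameter from Hoechst 33342 images (ArrayScan, 20x, six fields/well), via cell-cycle image analysis. HepG2 were dosed 0.39–200 uM for 72 hr in 0.5% DMSO. Bidirectional fit relative to DMSO.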

A short description of experiment [18]: APR_HepG2_MicrotubuleCSK_24hr: Apredica 24-hour HepG2 Assay for Microtubule CSK Stabilty (AID 2282909). The following applies: HepG2 microtubule cytoskeleton imaging, actives raise or lower the signal. The method, boiled down:
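Fixed HepG2 cells were stained for alpha-tubulin and imaged after 24 hr exposure to ten concentrations spanning 0.39–200 uM in 0.5% DMSO. Signal change was fitted in both directions relative to DMSO; taxol was the positive control.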

Experiment [19] in a line: APR_HepG2_MitoticArrest_72hr: Apredica 72-hour HepG2 Assay for Mitotic Arrest (AID 2282918). The conditions noted are these: high-content imaging, actives raise or lower the signal. A digest of the protocol: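 Read-out is phospho-histone H3 immunofluorescence with Hoechst nuclear segmentation, imaged at 20x. Human HepG2 liver cells received ten concentrations (0.39–200 uM, final DMSO 0.5% v/v) for 72 hr before fixation. Gain or loss of signal was fitted relative to DMSO.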

Experiment [20] is described as follows: APR_HepG2_p53Act_24hr: Apredica 24-hour HepG2 Assay for p53 Activation (AID 2282913).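 Further: p53 protein immunofluorescence averaged per cell in HepG2 with Hoechst nuclei.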 The conditions noted are these: high-content imaging, actives raise or lower the signal. A digest of the protocol: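 Human HepG2 liver cells; 24 hr cpd treatment, 0.39–200 uM, 0.5% DMSO final. Fixed in 3.7% formaldehyde, permeabilized with 0.5% Triton X-100, stained with anti-p53/Cy5 plus Hoechst 33342. Six images per well at 20x; gain or loss vs DMSO.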

As usually defined, the AC50 is the concentration giving half of the maximal activity seen. As to `CC(C)C(=O)Nc1ccc([N+](=O)[O-])c(C(F)(F)F)c1`, the AC50 in experiment [1] is 80.5 µM (active); in [2], 71 µM (active); in experiment [4] it was 44.4 µM (active); in experiment [5], 62.8 µM (active); in experiment [7], 92.2 µM (active); in experiment [8], 34.9 µM (active). Further, the concentration at half-maximal activity (AC50) in [9] is 58.8 µM (active); in [10], 70.8 µM (active); in [12] it was 67.8 µM (active); in [13] it was 91 µM (active); in [16] it was 74.9 µM (active); in [17], 111 µM (active). The molecule was classed as inactive in experiment [3], in experiment [6], in experiment [11], in [14] and in experiment [15].

Consider `NC(N)=O`, for which the result in experiment [1], in [3], in experiment [4], in experiment [18], in experiment [5] and in experiment [6] was inactive. For the same molecule, the call in experiment [7], in experiment [8], in [9], in [10], in experiment [11] and in experiment [19] was inactive. For the same molecule, the result in [12], in experiment [13], in [14], in [15], in experiment [16] and in experiment [17] was inactive.

On to `CCOc1ccc2[nH]cc(C(=O)NCc3ccccc3)c(=O)c2n1`, for which the AC50 in experiment [1] is 69 µM (active); in experiment [5], 104 µM (active); in experiment [9], 106 µM (active); in experiment [10], 105 µM (active). Moreover, the outcome in [3], in [4], in [18], in experiment [6], in experiment [7] and in experiment [8] was inactive. The molecule was called inactive in experiment [11], in experiment [12], in experiment [13], in experiment [14], in experiment [15] and in experiment [16]. Besides, the molecule was called inactive in [17].

Turning to `Cc1nc(-c2ccccn2)ncc1C(=O)Nn1cc(C)c2cc(F)ccc21`, the molecule was called inactive in experiment [1], in experiment [3], in experiment [10], in [11], in experiment [12] and in experiment [13]. The outcome in experiment [14], in [15], in experiment [16] and in experiment [17] was inactive. Moreover, the AC50 in experiment [2] is 99.5 µM (active); in experiment [4] it was 88.7 µM (active); in experiment [5], 101 µM (active); in experiment [6], 100 µM (active); in [7] it was 108 µM (active); in experiment [8], 162 µM (active). The values for the half-maximal activity concentration (AC50) in experiment [9] and in experiment [19] were 55.3 µM (active) and 72.2 µM (active), respectively.

Turning to `c1ccc2c(c1)-c1cccc3c1c-2cc1ccccc13`, the outcome in [1], in experiment [3], in experiment [18], in experiment [11], in [12] and in experiment [13] was inactive. In addition, the outcome in experiment [14], in [15] and in experiment [17] was inactive. For the same molecule, the AC50 in [4] was 5.87 µM (active); in experiment [5] it was 15.5 µM (active); in [6] it was 70.4 µM (active); in experiment [7] it was 8.67 µM (active); in experiment [8] it was 2.38 µM (active); in experiment [9] it was 7.58 µM (active). For the same molecule, the AC50 in [10] and in [16] was 0.0391 µM (active) throughout.

With `CCCc1ccccc1`, the molecule was classed as inactive in experiment [1], in experiment [3], in experiment [4], in experiment [18], in experiment [5] and in experiment [7]. In addition, the molecule was classed as inactive in experiment [20], in experiment [8], in experiment [9], in experiment [10], in experiment [11] and in experiment [12]. Besides, the outcome in experiment [13], in experiment [14], in [15], in experiment [16] and in experiment [17] was inactive. Further, the concentration at half-maximal activity (AC50) in [6] was 61.3 µM (active).

As for `CCOC(N)=O`, the call in experiment [1], in experiment [3], in experiment [4], in [18], in [5] and in experiment [6] was inactive. In addition, the molecule was classed as inactive in [7], in [20], in experiment [8], in [9], in [10] and in [11]. In addition, the call in experiment [19], in experiment [12], in [13], in experiment [14], in experiment [15] and in experiment [16] was inactive. Besides, the result in [17] was inactive.
